# Compounds without any hit were thinned out: in the full panel of roughly 83,000, 20% have a hit.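 96-well plates, one dose, 48 hours. Percent growth reported; active if below 10.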 Calls of active or inactive are those of the source.
# Test system: 786-0 renal
# Experiment: NCI-60 one-dose screen, 48 h (100 = growth as untreated, 0 = no growth, -100 = all killed)
# Settings: 10 µM unless noted
row,Structure (SMILES),growth
1,Cc1[nH]ccc2cc3nc4ccccc4c3cc12,44.7% (inactive)
2,NS(=O)(=O)c1ccc(-n2ncc3c(N/N=C/c4ccccc4)ncnc32)cc1,93.2% (inactive)
3,O=C(C(=O)c1cc(Br)ccc1O)c1cc(Br)ccc1O,61.2% (inactive)
4,COc1ccc(-c2cnc(SCC(=O)Nc3ccc(-c4nc5ccccc5s4)cc3)n2-c2ccc(OC)cc2)cc1,102% (inactive)
5,N#CSCC1CC(O)(c2ccccc2)C(c2ccccc2)C(c2ccc(Cl)cc2)O1 (stereo not given),-74.3% (active)
6,OCc1n(Cc2ccc3ccccc3c2)cc[n+]1Cc1ccc2ccccc2c1,80.1% (inactive)
7,c1ccc(-c2nc(Nc3nccnn3)c3ccccc3n2)cc1,96.9% (inactive)
8,CCOC(=O)/C=C1/SC(=Nc2ccc(C#N)cc2)N(Cc2ccco2)C1=O,34.6% (inactive)
9,Cc1cnc2nc(-c3ccc(N(C)C)cc3)cn2c1,91.5% (inactive)
10,COc1ccc2c(c1)c(CC(=O)[Se]C)c(C)n2C(=O)c1ccc(Cl)cc1,9.49% (active)
11,COc1cc(/C=C/C(=O)C(C(=O)/C=C/c2ccc(OC(=O)CCNc3nnc(C)s3)c(OC)c2)C(=O)CCNc2nnc(C)s2)ccc1OC(=O)CCNc1nnc(C)s1,-38% (active)
12,O=C1C2C(C(=O)N1CC[Se][Se]CCN1C(=O)C3C(C1=O)[C@H]1C=C[C@@H]3C1)[C@H]1C=C[C@@H]2C1 (stereo not given in full),-84% (active)
13,COc1ccc(OC)c(CCn2cncc2-c2c[nH]c3cc(Br)ccc23)c1,59.5% (inactive)
14,CN(C)c1ncnc2c1ncn2C1CCCCO1 (stereo not given),99.4% (inactive)
15,COc1ccc2c(c1)sc1nc(-c3ccc(Br)cc3)cn12,98% (inactive)
16,O=C(Nc1ccccc1OC(=O)c1ccccc1)c1ccccc1,96% (inactive)
17,Cc1csc(C#Cc2cncc(O)c2)n1,105% (inactive)
18,COc1ccc2nc(NC(=O)CN3CCn4c(nnc4C(F)(F)F)C3)sc2c1,96.9% (inactive)
19,CCOC(=O)C(Br)=P(c1ccccc1)(c1ccccc1)c1ccccc1,103% (inactive)
20,C=CCN(/C=C/CN(CC=C)CC=C)CC=C,104% (inactive)

row,Structure (SMILES),growth
1,O=C1NC(=S)S/C1=C\c1cc(Br)ccc1O,109% (inactive)
2,COc1ccc(C(=O)/C=C/c2cccc(Nc3ccnc4cc(Cl)ccc34)c2)cc1,-35.4% (active)
3,CCCCCCCCCCOC(C)=O,114% (inactive)
4,O=C1C(=O)c2c(nc3ccc(Cl)cn23)-c2ccccc21,-100% (active)
5,CC(=O)OCC(=O)[C@@]1(O)CC[C@H]2[C@@H]3CCC4=CC(=O)CC[C@]4(C)[C@@]3(F)[C@@H](O)C[C@@]21C,116% (inactive)
6,CCc1nn2c(-c3ccc(Cl)cc3C)c(-c3cc(OC)c(OC)c(OC)c3)nc2s1,72.9% (inactive)
7,COc1cc(/C=C/C(=O)C(C(=O)/C=C/c2ccc(OC(=O)CCNC34CC5CC(CC(C5)C3)C4)c(OC)c2)C(=O)CCNC23CC4CC(CC(C4)C2)C3)ccc1OC(=O)CCNC12CC3CC(CC(C3)C1)C2 (stereo not given),-53.3% (active)
8,CN(C)c1ccc(-c2nc3ncc(Br)cc3o2)cc1,86.5% (inactive)
9,CCCc1n(Cc2ccc3ccccc3c2)cc[n+]1Cc1ccc2ccccc2c1,9.55% (active)
10,N#Cc1c(-c2ccccc2)cc(-c2ccccc2)n(CCC(=O)O)c1=O,62.6% (inactive)
11,C=C1CCC2C3(C)COC(c4ccccc4)OC3CCC2(C)C1C/C=C1/C(=O)OCC1OC(C)=O (stereo not given),95.3% (inactive)
12,O=C(CNC(=O)c1cccc2ccccc12)Nc1ccccc1Cc1ccccc1,45.3% [5 µM] (inactive)
13,COC(=O)C1=CCC(n2cnc3c(N)ncnc32)O1 (stereo not given),107% (inactive)
14,O=C(NC1CCCCC1)c1ccc(Nc2ncnc3c2cnn3-c2ccccc2)cc1,72.1% (inactive)
15,COc1ccc(-c2cc(-c3cccnc3)nc3sc(C(=O)Nc4ccccc4)c(N)c23)cc1OC,63.9% (inactive)
16,Clc1ccc(C2=NN(c3ccc(Cl)cc3)C(c3cccc(Nc4ccnc5cc(Cl)ccc45)c3)C2)cc1 (stereo not given),85.3% (inactive)
17,CCCCN=C(N)c1ccc(OCCSCCOc2ccc(C(N)=NCCCC)cc2)cc1,82.5% (inactive)
18,C/C(=C\CCc1ccoc1)CC/C=C(\C)CCCC1COC(=O)C1 (stereo not given),101% (inactive)
19,Oc1c(Cl)cc(Oc2cc(Cl)c(O)c(CN3CCOCC3)c2)cc1CN1CCOCC1,105% (inactive)
20,CCOC(=O)CCN(c1c(Cl)ssc1=O)C(C)C,98.9% (inactive)

# Reference: PubChem BioAssay (NCI)
